Experimental data reported in PubChem BioAssay (NCATS).
Results filed as inconclusive are left out. Calls of active or inactive are those of the source. Calls come from the whole dose curve.

Test: Cell Viability - MRC5 (AID 434);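 note: cells exposed to compound for 40 hours at 37 °C; potency reflects cytotoxicity seen as loss of intracellular ATP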
Details: MRC5 lung fibroblast viability, qHTS
Outline: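 Decrease in intracellular ATP, quantified by luciferase light output, reflects compound toxicity toward MRC5 cells exposed for 40 hr in complete culture medium. Concentration-response curves, scaled between DMSO and 100 uM tamoxifen, gave AC50 values.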
Potency is the fitted concentration of half-maximal effect.

SMILES	Potency
CCC1CO1 (stereo not given)	> 92 µM (inactive)
FC(F)(F)c1cccc(Cl)c1	> 92 µM (inactive)
O=Nc1ccc(NO)cc1	> 92 µM (inactive)
CC(=O)Nc1ccc(C)cc1	> 92 µM (inactive)
C=Cc1ccccn1	> 92 µM (inactive)
CCNc1ccccc1	> 92 µM (inactive)
Cc1ccccc1Br	> 92 µM (inactive)
O=C(O)CNC(=O)c1ccc([N+](=O)[O-])cc1	> 92 µM (inactive)
CCCCC/C=C/C=C/C=O	> 92 µM (inactive)
C=C(C)C(=O)OCC(C)C	> 92 µM (inactive)
C[C@@H]1CC2(OC[C@]3(C)O[C@H]23)O[C@H]2C[C@@]3(C)[C@@H]4CC[C@H]5C(C)(C)C(O[C@@H]6OC[C@@H](O)[C@H](O)[C@H]6O)CC[C@@]56C[C@@]46CC[C@]3(C)[C@@H]12 (stereo not given in full)	> 92 µM (inactive)
c1ccc2n[nH]nc2c1	> 92 µM (inactive)
C/C=C1\CC2C=CC1C2 (stereo not given)	> 92 µM (inactive)
CCC(O)C(C)(C)C (stereo not given)	> 92 µM (inactive)
CCOC(=O)OCC	> 92 µM (inactive)
CC(=O)OCc1ccco1	> 92 µM (inactive)
COc1ccccc1[N+](=O)[O-]	> 92 µM (inactive)
CCCCC(CC)COCC1CO1 (stereo not given)	> 92 µM (inactive)
Cc1c(N)cccc1[N+](=O)[O-]	> 92 µM (inactive)
ClC/C=C/CCl	> 92 µM (inactive)

SMILES	Potency
N#CCc1ccccc1[N+](=O)[O-]	> 92 µM (inactive)
Cc1cccc(C)c1[N+](=O)[O-]	> 92 µM (inactive)
Cc1ccc2ccccc2c1[N+](=O)[O-]	> 92 µM (inactive)
CCCOCC(C)O (stereo not given)	> 92 µM (inactive)
CSc1ccc(C=O)cc1	> 92 µM (inactive)
CC(O)COC(C)(C)C (stereo not given)	> 92 µM (inactive)
Fc1ccccc1	> 92 µM (inactive)
NC(=O)NC(N)=O	> 92 µM (inactive)
C=CC(=O)NC(C)C	> 92 µM (inactive)
CCOC(=O)C(C)C(C)=O (stereo not given)	> 92 µM (inactive)
O=C(O)c1ccc(Cl)cc1Cl	> 92 µM (inactive)
C=C(C)C1CC=C(C)C(OC(C)=O)C1 (stereo not given)	> 92 µM (inactive)
O=C(O)c1ccccc1Cl	> 92 µM (inactive)
CCOCCOCC	> 92 µM (inactive)
CCCCCCCCN	> 92 µM (inactive)
CC(C)=CCC/C(C)=C/C=O	> 92 µM (inactive)
C/C=C(/C)C#N	> 92 µM (inactive)
CC(C)(c1cc(Br)c(OCC(Br)CBr)c(Br)c1)c1cc(Br)c(OCC(Br)CBr)c(Br)c1 (stereo not given)	> 92 µM (inactive)
Cc1cc(C(=O)O)ccc1[N+](=O)[O-]	> 92 µM (inactive)
CN(C)CCCNCCCN	> 92 µM (inactive)
